High-throughput results from PubChem.
KLF5 inhibitor: kruppel-like factor 5 inhibition. DLD-1 KLF5 promoter-luciferase reporter, luminescence. inhibition, % at 5 µM. hit rate 0.23% among 290,000;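 active = inhibition above a per-plate limit of that plate's mean compound inhibition plus 3 SD, cut at about 60% in these data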;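 note: 0% = DMSO wells and 100% = LY294002 at 200 µM; higher means less KLF5 promoter-driven luciferase light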
697 NFkB inh: inhibitors of the PMA/ionomycin-induced NF-kB reporter in 697 B cells. hit rate 0.33% among 330,000. inhibition, % at 4 µM. 697 B-cell NF-kB luciferase reporter, 16 h. AID 435022; in the data active = inhibition above about 35%
Jurkat NFkB inh: inhibitors of the PMA/ionomycin-induced NF-kB reporter in Jurkat cells; PMA/ionomycin-induced NF-kB luciferase reporter, luminescence; inhibition, % at 4 µM; hit rate 0.53% among 330,000; AID 435003; in the data active = inhibition above about 50%
aSyn 5UTR inh: MLPCN primary screen, SNCA 5' untranslated region; hit rate 0.82% among 300,000; alpha-synuclein 5'UTR reporter, inhibitor activity; inhibition, % (tested at 7.5 µM); in the data active = inhibition above about 60%;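 note: H4 neuroglioblastoma cells stably carrying SNCA 5'UTR luciferase fusion; 0% = DMSO wells and 100% = positive control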
Gli-Sufu block: antagonists of Gli-Sufu signaling. Sufu-KO-LIGHT fibroblasts, Gli luciferase reporter luminescence. inhibition, % at 5 µM. hit rate 0.74% among 340,000;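 active = inhibition above about 55%, limit read from the data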;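 note: 0% = DMSO-treated cells and 100% = wells with medium but no cells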
Mdm2 MdmX PPI: inhibitors of human Mdm2/MdmX interaction | AID 485346 | O15151+Q00987 | inhibition, % at 8 µM | SaOS-2 split-luciferase Mdm2/MdmX complementation, luminescence | hit rate 3% among 330,000;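 active = inhibition of at least 50% at 8 µM in the primary screen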
Target sequence (O15151 whole entry, looked up): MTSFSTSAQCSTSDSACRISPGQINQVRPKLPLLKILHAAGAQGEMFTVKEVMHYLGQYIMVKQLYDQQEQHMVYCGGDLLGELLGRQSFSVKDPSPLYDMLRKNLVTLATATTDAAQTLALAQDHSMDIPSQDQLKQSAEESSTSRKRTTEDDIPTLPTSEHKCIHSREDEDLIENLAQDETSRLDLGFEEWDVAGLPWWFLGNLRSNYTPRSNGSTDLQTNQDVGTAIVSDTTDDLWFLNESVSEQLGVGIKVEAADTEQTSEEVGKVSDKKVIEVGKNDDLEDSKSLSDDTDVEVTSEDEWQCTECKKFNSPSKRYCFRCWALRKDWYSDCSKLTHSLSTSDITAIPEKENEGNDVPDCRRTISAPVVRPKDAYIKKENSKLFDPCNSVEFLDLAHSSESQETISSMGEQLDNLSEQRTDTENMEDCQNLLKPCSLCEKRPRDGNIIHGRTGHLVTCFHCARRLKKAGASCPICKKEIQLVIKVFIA
Target sequence (Q00987 whole entry, looked up): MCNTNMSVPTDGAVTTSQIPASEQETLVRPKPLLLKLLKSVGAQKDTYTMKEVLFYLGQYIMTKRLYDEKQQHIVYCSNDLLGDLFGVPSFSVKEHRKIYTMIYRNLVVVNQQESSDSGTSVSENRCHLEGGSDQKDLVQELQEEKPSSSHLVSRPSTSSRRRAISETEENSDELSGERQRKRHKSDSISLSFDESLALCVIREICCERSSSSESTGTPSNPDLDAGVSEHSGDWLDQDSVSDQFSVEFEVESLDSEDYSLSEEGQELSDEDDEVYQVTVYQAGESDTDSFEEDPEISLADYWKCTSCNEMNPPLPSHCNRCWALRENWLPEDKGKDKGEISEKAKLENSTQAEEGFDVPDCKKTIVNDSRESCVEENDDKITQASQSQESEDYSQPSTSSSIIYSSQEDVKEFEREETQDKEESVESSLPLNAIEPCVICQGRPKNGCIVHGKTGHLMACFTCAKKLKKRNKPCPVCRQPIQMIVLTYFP
Jurkat NFkB conf: inhibitors of the PMA/ionomycin-induced NF-kB reporter in Jurkat cells, retest. shares compounds with Jurkat NFkB inh. AID 435020. inhibition, % at 4 µM. Jurkat NF-kB luciferase, 16 h. hit rate 27% among 2,700;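 active = inhibition reaching about 45% at 4 µM in either replicate, limit read from the data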;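 note: plate controls were PMA/ionomycin stimulated DMSO wells for no effect and unstimulated DMSO wells for full effect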
697 NFkB conf: lowers PMA/ionomycin-induced NF-kB signal in 697 B cells. shares compounds with 697 NFkB inh. 697 B-cell NF-kB luciferase, 16 h. inhibition, % at 4 µM. hit rate 35% among 2,000; in the data active = inhibition mostly above about 28%, no sharp cut-off; inactive = mostly below about 22%
Mdm2-MdmX conf: confirmation of human Mdm2/MdmX interaction inhibitors. hit rate 55% among 10,000. Mdm2-MdmX binding, luminescent assay. shares compounds with Mdm2 MdmX PPI. inhibition, % at 8 µM; in the data active = inhibition above about 40%
FLuc counter: counter-screen for Mdm2/MdmX inhibitors: full-length luciferase; shares compounds with Mdm2 MdmX PPI; SaOS-2 full-length luciferase counterscreen, luminescence; inhibition, % at 8 µM; hit rate 77% among 6,200; AID 504607;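 active = mean inhibition at 8 µM reaching about 37%, which flags the compound as non-specific, limit read from the data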;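 note: p53-null SaOS-2 cells with luciferase driven by a doxycycline-inducible promoter; compound on cells about two nights before reading with doxycycline added after day one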
An asterisk follows results filed as active; / = no result given; + = active, no number. Most compounds without a hit are left out; they make up all but 4.1% or so of the library.

SMILES	KLF5 inhibitor	697 NFkB inh	Jurkat NFkB inh	aSyn 5UTR inh	Gli-Sufu block	Mdm2 MdmX PPI	Jurkat NFkB conf	Mdm2-MdmX conf	FLuc counter	others
O=C(Cc1nc(=O)c2ccccc2s1)Nc1ccccc1	-137.4	-317.9	-208.2	-105.1	-123.8	-129.0	-147.8	/	/	697 NFkB conf=-255.9
Clc1ccccc1/C=N/NC1=Nc2cccc3cccc1c23	-76.8	-162.7	-162.5	-229.6	-58.4	27.3	-86.5	/	/
O=C(/C=C\Nc1ccccc1Br)c1ccc2c(c1)OCO2	-61.8	-355.7	-168.7	55.4	-119.7	-135.4	-40.2	/	/	697 NFkB conf=-213.1
O=C(c1cn(Cc2ccccc2)nc1-c1ccccc1)N1CCN(c2ccccn2)CC1	/	-36.6	53.0*	/	-5.7	52.6*	39.4	50.0*	71.2*
CN(C)CCNC(=O)c1cc2c(s1)-c1ccc(Cl)cc1SC2	-42.6	-21.0	62.5*	100.5*	13.5	100.3*	0.8	87.3*	56.8*
O=c1[nH]c(CN2CCN(c3ccc(O)cc3)CC2)nc2scc(-c3ccc(Cl)cc3)c12	-7.6	-46.8	59.6*	25.4	4.8	58.8*	19.5	54.0*	57.9*
CC1CCN(C(=O)c2cc3c(ccc4ccccc43)o2)CC1	-17.1	-208.2	-181.4	0.9	-53.4	-115.9	-113.5	/	/
O=C(NC(=S)Nc1cccc(Cl)c1N1CCCCC1)c1ccc2c(c1)OCCO2	8.3	-28.9	50.3*	-36.1	-2.7	61.4*	2.1	63.0*	56.7*
COc1ccc([N+](=O)[O-])cc1NC(=O)C1CCCCC1C(=O)O (stereo not given)	-22.8	10.2	-4.4	-12.9	-0.7	-31.0	/	/	/
COc1ccccc1/C=C/C(=O)NNC(=O)c1cccs1	-54.3	4.5	-3.7	-45.3	-59.8	-31.8	/	/	/
Cc1ccc(/C=N/NC(=O)c2cc(-c3cccnc3)nc3ccccc23)cc1	-5.7	-14.5	62.8*	80.9*	-3.5	53.9*	11.6	40.5*	48.2*
Cc1ccc(C(=O)Sc2cccccc2=O)cc1	30.9	-85.6	90.3*	-108.9	75.0*	100.2*	14.3	82.0*	22.6
COc1cc(/C=C(/C#N)c2nc3ccccc3[nH]2)ccc1OCC(=O)Nc1ccccc1C	-2.5	12.8	52.8*	/	-4.0	100.3*	19.1	17.3	/
O=C(c1ccccc1-c1ccccc1)N1CCN(c2ccccn2)CC1	34.7	-21.3	68.7*	-1.5	5.0	58.8*	40.9	58.1*	50.1*
COc1ccc(-c2c(-c3cc(OC)c(OC)c(OC)c3)noc2C)cn1	55.0	-44.6	66.0*	76.5*	30.4	53.6*	34.4	55.2*	73.5*
Cc1ccc(CNc2ccc3c(c2)ncn3C)cc1	-116.8	-30.6	-29.2	-169.7	-65.5	-27.1	/	/	/
O=C(c1ccccc1)c1cnc(-c2ccc(Cl)cc2)s1	-75.2	-211.8	-214.4	-19.8	-128.5	-117.7	-91.9	/	/
COc1ccc(OC(C)C(=O)Nc2cccc(F)c2)cc1 (stereo not given)	0.6	5.2	0.9	-15.1	-2.4	7.7	/	/	/
COc1ccccc1NC(=O)/C(C#N)=C/C=C/c1ccco1	12.7	0.0	58.9*	-6.3	9.6	50.5*	-6.8	53.5*	64.0*
Cc1ccc(C(=O)CC(=O)c2ccccc2)cc1	-144.2	-160.3	-133.4	-237.9	-54.9	-6.4	/	/	/
COc1cccc2c1C(=O)c1c(O)c3c(c(O)c1C2=O)C[C@@](O)(C(=O)CO)C[C@@H]3O[C@H]1C[C@H](N)[C@@H](O)[C@H](C)O1	/	86.5*	94.0*	109.3*	67.9*	94.2*	89.9*	99.5*	4.0	697 NFkB conf=92.2*
CSC1=NC(C(Cl)(Cl)Cl)N=C(c2ccc(C)cc2)N1 (stereo not given)	53.3	-4.6	70.2*	118.2*	1.6	71.7*	44.0	69.7*	67.2*
COc1cc(NS(=O)(=O)c2ccc(OC)c(C)c2C)c(OC)cc1Cl	53.0	-44.3	58.4*	-25.9	20.3	51.2*	50.9*	55.0*	63.2*
O=C(CNC(=O)c1ccc(Cl)cc1)NCCCn1ccnc1	-3.2	0.3	-11.5	-10.5	4.6	-11.9	/	/	/
O=C(Nc1ccc(Br)cc1)c1cc(-c2ccncc2)nc2ccccc12	/	-31.7	57.2*	/	-4.0	62.4*	27.6	50.9*	45.4*
SMILES	KLF5 inhibitor	697 NFkB inh	Jurkat NFkB inh	aSyn 5UTR inh	Gli-Sufu block	Mdm2 MdmX PPI	Jurkat NFkB conf	Mdm2-MdmX conf	FLuc counter	others
O=C(Nc1ccc([N+](=O)[O-])cc1)C(=O)Nc1cccc(C(=O)O)c1	81.1*	46.2*	56.0*	101.6*	-138.0	63.8*	66.9*	67.2*	31.0	697 NFkB conf=22.6*
Cn1ncc2c(N3CCN(c4ccc(Cl)c(Cl)c4)CC3)ncnc21	5.4	32.2	58.8*	9.3	-172.0	92.3*	60.4*	74.2*	98.9*
CC(C)(C)c1ccc(NC(=O)COC(=O)C2(C)CC2(Cl)Cl)cc1 (stereo not given)	-46.3	-19.5	-70.9	-138.1	-30.5	-63.0	/	/	/
COc1ccc(NC(=O)Cn2nnc(-c3ccccc3NS(=O)(=O)c3ccc(OC)cc3)n2)cc1	74.6*	-54.1	71.6*	106.5*	6.6	67.0*	64.4*	54.8*	83.4*
CCOc1cc(N2CCOCC2)c(OCC)cc1NC(=O)c1ccccc1C	-16.2	15.4	7.4	29.9	3.9	4.7	/	/	/
Nc1nn(-c2ccccc2)c(N)c1N=Nc1ccc2c(c1)OCO2	-64.3	-269.9	-10.2	-42.2	-118.4	-124.4	/	/	/	697 NFkB conf=-220.2
Cc1ccc(-c2cc(C(=O)N3CCCCCC3)no2)cc1	-117.9	-228.7	-181.6	-30.4	-66.8	-154.2	-115.3	/	/
CC1=C([N+](=O)[O-])C(c2cccc(Br)c2)C2=C(N1)c1ccccc1C2=O (stereo not given)	48.5	-13.6	53.8*	89.8*	35.7	73.9*	19.6	66.1*	83.7*
Cc1[nH]n(-c2ccccc2)c(=O)c1/C=N/Nc1nncc(-c2ccccc2)n1	35.2	-17.0	55.1*	91.2*	84.9*	88.0*	40.0	86.3*	54.7*
c1ccc(-c2csc(Nc3ncccn3)n2)cc1	-17.9	-245.3	-211.8	-65.6	-95.1	-118.5	-105.1	/	/
COCCNC(=O)CN1C(=O)/C(=C/c2ccccc2)Oc2ccc(C(C)(C)C)cc21	-4.4	10.4	12.3	15.1	10.2	27.1	/	/	/
Cc1cccnc1Nc1nc(-c2ccccn2)cs1	11.2	-346.7	81.0*	50.9	-7.6	74.3*	8.3	35.6	/	697 NFkB conf=-174.7
CCSc1cc(C)nc2c(-c3ccccc3)cnn12	-8.1	-263.6	-152.5	-46.5	-64.7	-127.1	-100.3	/	/	697 NFkB conf=-269.2
